# PubChem BioAssay (NCI)
# Values joined by “and” are separate entries in the source; they are usually repeats but may differ in a detail not shown here. Equal values may be shown once. About 83,000 compounds went through this panel and 20% of them were active in at least one assay; those are over-represented in the sample as a whole.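 How to read the values: 0–100, growth inhibition (40 = 60% inhibited); 0, no net growth; -100 to 0, cell death (-40 = 40% of starting cells died; -100 = all dead).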 Active and inactive are the calls of the source.
# System: ACHN renal
# Assay: NCI-60 one-dose screen, 48 h (100 = growth as untreated, 0 = no growth, -100 = all killed)
# Conditions: 10 µM
# Experimental: Growth inhibition of the ACHN human tumor cell line is measured as a screen for anti-cancer activity. Cells are grown in 96 well plates and exposed to the test compound for 48 hours. Compounds are tested at a single concentration, which is 10^-5 M for most compounds. The reported endpoint is percent growth (GI% or GIPRCNT), where numbers from 0 - 100% represent growth inhibition, and numbers from -100% - 0 represent cell death. For example, a value of 40 represents 60% growth inhibition. A value of 0 means no net growth occurred over the course of the experiment. A value of -40 indicates 40% of cells at the beginning of the experiment died by the end of the experiment. A value of -100 means all cells are dead at the end of the experiment.
# NCI-60 Human Tumor Cell Lines Screen was performed using the standard one-dose NCI protocol, which is described in more detail at https://dtp.cancer.gov/discovery_development/nci-60/default.htm.
# Compounds with GIPRCNT values below 10 were considered active. Activity score was based on GIPRCNT using the following formula: […]
# Score is 0 for GIPRCNT values of 100 or above, 50 for GIPRCNT values of 0, and 100 for GIPRCNT values of -100.
row,Structure (SMILES),growth
1,O=C(O)CCCc1ccc(N(CCCl)CCCl)cc1,72.4% (inactive) and 38.8% (inactive)

# Same assay, conditions: 10 µM unless noted
row,Structure (SMILES),growth
1,O=S(=O)(c1ccc(O)cc1)c1ccccc1O,98.7% (inactive)
2,CCC(Br)(CC)C(=O)NC(N)=O,109% (inactive)
3,O=c1[nH]c(=O)[nH]c(=O)[nH]1,161% (inactive)
4,Clc1ccc(COC(Cn2ccnc2)c2ccc(Cl)cc2Cl)c(Cl)c1 (stereo not given),53.8% (inactive) and 72.4% (inactive)
5,C#Cc1cccc(Nc2nc(Cl)nc3cc(NC(=O)CF)ccc23)c1,92.5% (inactive)
6,CC(C)COC(=O)Cc1ccccc1,108% (inactive)
7,C[C@]12CCc3sc(Nc4ccc(F)cc4F)nc3C1=CC[C@@H]1[C@@H]2CC[C@]2(C)C(=O)CC[C@@H]12,37.7% (inactive)
8,C[C@]12CCc3sc(Nc4ccc(OC(F)(F)F)cc4)nc3C1=CC[C@@H]1[C@@H]2CC[C@]2(C)C(=O)CC[C@@H]12,71.6% (inactive)
9,Cc1nnc([S-])o1.[Au+].c1ccc([PH+](c2ccccc2)c2ccccc2)cc1,0.817% (active)
10,O=S(OO)c1cc(Cl)c(O)c(Cl)c1 (stereo not given),100% (inactive)
11,C/C(=N/OC(=O)N(C)C)c1ccc(Cl)c(Cl)c1,112% (inactive)
12,CN(C)c1ccc(N)cc1,99.5% (inactive) and 64.9% (inactive)
13,CNC(=O)Oc1ccc(Cl)cc1SSc1cc(Cl)ccc1OC(=O)NC,87.2% (inactive)
14,O=C1NC(=O)C(=Cc2ccccc2)C(=O)N1,99.5% (inactive) and 112% (inactive)
15,CCOP(=O)(NC)OCC,108% (inactive)
16,N#CCC(=O)c1ccccc1,106% (inactive)
17,O=[N+]([O-])c1ccc(OCc2ccc(S(=O)(=O)F)c(Cl)c2)c(Cl)c1,92.7% (inactive)
18,COc1cc(-c2ccc(N)c(OC)c2)ccc1N,100% (inactive)
19,CCC1(CCSC#N)C(=O)NC(=O)NC1=O,106% (inactive)

row,Structure (SMILES),growth
1,CC(=O)Cc1ccc2c(c1)OCO2,108% (inactive)
2,NC1CN2CCC1CC2 (stereo not given),93% (inactive)
3,COc1ccc2c(c1)c(-c1nc(-c3c[nH]c4ncccc34)cs1)cn2CCCCN1CCOCC1,17.1% (inactive)
4,O=[N+]([O-])c1ccc(P(=O)(O)O)cc1,98.8% (inactive)
5,CN(C)C(=S)SSC(=S)N(C)C,100% (inactive)
6,Nc1c(Cl)c(Cl)nc(C(=O)O)c1Cl,88.2% (inactive)
7,O=[P+](O)c1cccnc1,110% (inactive)
8,CNC(=O)CCl,114% (inactive)
9,CO[C@H]1[C@H](O[C@@H]2C[C@@H]3C/C=C/C(=O)O[C@@H](CO)C[C@H](O)[C@@H]4C[C@H](C)[C@H](C/C=C\C=C\[C@H](C)C[C@H](C2)O3)O4)O[C@@H](C)[C@H](O)[C@H]1O,66.4% (inactive)
10,C#COc1cccc(Nc2ncnc3cc(NC(=O)CF)ccc23)c1,48.3% [6.25 µM] (inactive)
11,O=NN1CCCCC1,101% (inactive)
12,C=C1C(=O)OC2CC3(C)OC3C3OC3C3=CC(OC3=O)C12 (stereo not given),-5.94% (active) and -29% (active)
13,CC[C@H](C)[C@H](NC(=O)[C@H]1CCCCN1C)C(=O)N(C)[C@H](C[C@@H](OC(C)=O)c1nc(C(=O)NC23C4C5C2C2C3C4C52C(=O)OC)cs1)C(C)C (stereo not given in full),16.2% (inactive)
14,COc1ccc2c(c1)c(-c1nc(-c3cn(C)c4ncccc34)cs1)cn2CCCCN1CCOCC1,32% (inactive)
15,COC(=O)C1=CO[C@@H](C)[C@@H]2CN3CCc4c([nH]c5cc(OC)ccc45)[C@@H]3C[C@H]12,94.8% (inactive)
16,CC1=C2[C@H]3OC(=O)[C@@H](C)[C@@H]3CC[C@@]2(C)C=CC1=O,95.7% (inactive)
17,N#Cc1ccc(Cl)cc1,102% (inactive)
18,Nc1cccnc1,113% (inactive)
19,O=C(CBr)OCCOC(=O)CBr,83% (inactive)

# Same assay, conditions: 75 µM
row,Structure (SMILES),growth
1,O=C(O)CCCc1ccc(N(CCCl)CCCl)cc1,-12.3% (active)
